Source: PubChem BioAssay (NCATS)
Calls of active or inactive are those of the source. The call rests on the fitted dose curve; in most records, active means well fitted curve in the direction sought with a large enough effect (not every such curve was filed as active); inconclusive means small, poorly fitted or top-dose-only effect, or effect the other way, or another doubt; inactive means no such curve, though single readings can be large or run the other way.

What follows are compounds tested against Pyruvate kinase PKM (Homo sapiens) (UniProt P14618) (assay: qHTS Assay for Activators of Human Muscle Pyruvate Kinase (AID 954)). Conditions: purified human muscle pyruvate kinase, luciferase-coupled luminescence, 1 h; series mostly up to 57.5 µM.
Chain of Pyruvate kinase PKM (Homo sapiens) (P14618 whole entry, looked up): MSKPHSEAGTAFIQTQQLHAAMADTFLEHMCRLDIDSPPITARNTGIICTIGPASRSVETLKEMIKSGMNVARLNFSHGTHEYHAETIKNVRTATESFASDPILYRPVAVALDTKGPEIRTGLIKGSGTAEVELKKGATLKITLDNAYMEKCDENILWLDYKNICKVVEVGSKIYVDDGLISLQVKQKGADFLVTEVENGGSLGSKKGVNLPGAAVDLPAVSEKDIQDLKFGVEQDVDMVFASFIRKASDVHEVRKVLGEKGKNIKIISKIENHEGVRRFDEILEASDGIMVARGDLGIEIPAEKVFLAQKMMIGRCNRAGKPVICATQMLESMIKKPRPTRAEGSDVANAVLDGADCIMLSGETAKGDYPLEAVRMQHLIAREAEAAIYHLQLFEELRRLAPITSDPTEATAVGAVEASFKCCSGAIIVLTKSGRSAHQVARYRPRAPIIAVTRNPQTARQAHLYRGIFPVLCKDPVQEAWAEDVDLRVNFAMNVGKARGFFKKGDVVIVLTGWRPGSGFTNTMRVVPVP
Method in brief: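 Purified human PKM2 (0.1 nM) with 0.5 mM PEP (Km) and 0.1 mM ADP in 50 mM imidazole pH 7.2, KCl, MgCl2, 1 h at room temperature; ATP formed read by coupled luciferase luminescence. Normalized to no-enzyme/110 uM thiadiazolimine inhibition; 0.3 nM enzyme column for activation.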
With `CN(C)CCCN1c2ccccc2Sc2ccc(C(F)(F)F)cc21` the outcome was “inactive”. For `CN(C)CCOC(=O)COc1ccc(Cl)cc1`, the outcome was “inactive”. With `C[N+](C)(C)CCOC(=O)CCC(=O)OCC[N+](C)(C)C` the outcome was “inactive”. For `C[C@]12CCC(=O)C=C1CC[C@@H]1[C@@H]2C(=O)C[C@@]2(C)[C@H]1CC[C@]2(O)C(=O)CO`, the outcome was “inactive”.
